Laboratory results published in PubChem BioAssay AID1851 (National Center for Advancing Translational Sciences (NCATS), 2009).
Hit rate of the full screen: of about 16,000 compounds, about 4,000 (25%) were called active. Inconclusive results (about 26%) are left out. These entries were drawn from the full list. A number with no mark means an inactive call. Calls follow the shape of the dose curve; as a rule, active = well fitted curve in the direction sought with a large enough effect; inconclusive = small, poorly fitted or top-dose-only effect, or effect the other way; inactive = no such curve, though single readings can be large or run the other way.

biological target: Cytochrome P450 2C9 (Homo sapiens) (UniProt P11712); assay: Cytochrome panel assay with activity outcomes; conditions: recombinant CYP, pro-luciferin dealkylation, luminescence, p450-cyp2c9; series mostly up to 57.1 µM
Sequence (P11712 whole entry, looked up): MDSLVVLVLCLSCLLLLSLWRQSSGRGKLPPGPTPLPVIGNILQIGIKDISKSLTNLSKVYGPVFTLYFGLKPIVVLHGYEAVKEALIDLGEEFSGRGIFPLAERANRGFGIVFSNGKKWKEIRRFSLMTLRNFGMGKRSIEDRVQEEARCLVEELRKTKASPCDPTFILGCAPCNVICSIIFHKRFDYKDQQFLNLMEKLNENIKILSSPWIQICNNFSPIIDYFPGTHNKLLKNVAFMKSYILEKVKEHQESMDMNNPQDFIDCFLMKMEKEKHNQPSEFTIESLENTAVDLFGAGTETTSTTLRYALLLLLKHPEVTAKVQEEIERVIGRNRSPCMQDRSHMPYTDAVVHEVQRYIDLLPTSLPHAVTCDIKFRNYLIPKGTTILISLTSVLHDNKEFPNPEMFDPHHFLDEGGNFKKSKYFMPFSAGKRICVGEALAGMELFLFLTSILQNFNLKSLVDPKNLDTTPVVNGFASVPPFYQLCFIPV
% is scaled to controls: 0 for no effect and ±100 for the full control effect.

| Structure (SMILES) | AC50 | activity, negative = inhibition |
| --- | --- | --- |
| N[C@@H](Cc1nn[nH]n1)C(=O)O | – | -8.85% [at 11.4 µM] |
| O=C(Nc1ncc(Cc2cccc(Cl)c2)s1)c1cccs1 | 11.2 µM (active) | – |
| CCCCNC(=O)[C@@H]1Cc2ccccc2N1C(=O)[C@H](N)CC | inactive | – |
| CC(C)Cc1nnc(NC(=O)c2ccc([N+](=O)[O-])cc2)s1 | inactive | – |
| COc1ccc(CNc2ccnc(-c3ccccc3Cl)n2)c(OC)c1 | – | -11.5% [at 2.29 µM] |
| COC(=O)CSc1ncc(OC)c(OC)n1 | inactive | – |
| O=C1c2ccccc2C(=O)N1CC(=O)N1c2ccccc2CCc2ccccc21 | 3.55 µM (active) | – |
| Cc1ccc(S(=O)(=O)N[C@H]2COC(=O)[C@H](C)COC(=O)[C@H](C)NC(=O)C/C=C\[C@H]2C)cc1 | – | 2.34% [at 11.4 µM] |
| C=CCSc1nc(Oc2ccccc2)c2sccc2n1 | 8.91 µM (active) | – |
| CC(C)(C)OC(=O)[C@H]([C@@H]1N[C@@H](C(=O)O)C(C)(C)S1)N1C(=O)c2ccccc2C1=O | – | 19% [at 11.4 µM] |
| CCCCN(CC)Cc1ccc(CNC(=O)Nc2ccc(OC)cc2OC)o1 | inactive | – |
| Cc1ncn(-c2ccccc2O)c1C | – | 9.91% [at 11.4 µM] |
| Cc1nc(NC(=O)c2ccccc2)sc1-c1csc(Nc2cccc(Cl)c2)n1 | 3.55 µM (active) | – |
| CO[C@@H]1COC(=O)C/C=C\[C@H](C)[C@H](OC)COC(=O)[C@H]2CCCN2C(=O)C/C=C\[C@H]1C | – | 13.8% [at 11.4 µM] |
| c1c[nH]c(CN2CCOCC2)n1 | – | -9.4% [at 11.4 µM] |
| CCN(CC)CC#CCC(C)(c1ccccc1)c1ccccc1 | 15.8 µM (active) | – |
| O=C(c1ccco1)N1CCC2(CC1)CN(c1ccc(-c3ccccc3)cc1)C2 | inactive | – |
| CNc1ncnc2ccc(-c3ccccc3C#N)cc12 | – | -10.6% [at 2.29 µM] |
| COC(=O)c1cc(=O)[nH]c(=O)[nH]1 | – | 3.6% [at 11.4 µM] |
| CC1Cc2ccccc2N1Cc1nc2cc(C(F)(F)F)ccc2c(=O)[nH]1 (stereo not drawn) | 5.01 µM (active) | – |
| Cc1cnc(CNc2ncncc2-c2ccccc2C(F)(F)F)cn1 | – | 1.53% [at 2.29 µM] |
| COC(=O)c1c(-c2ccccc2)csc1NC(=O)CSc1ncnc2sc(C)c(C)c12 | 1.26 µM (active) | – |
| COc1ccc(C(=O)Nc2ccc(NC(=O)c3ccco3)c(Cl)c2)cc1OC | inactive | – |
